Molecules are shown by their SMILES. “And” between values parts separate entries of the source, which are not always exact repeats. Identical values can stand only once. Results filed as inconclusive are left out. Where a call stands in place of a potency, no number is given. The source made the active and inactive calls. Unless noted, calls come from the whole dose curve; as a rule, active = well fitted curve in the direction sought with a large enough effect in the repeat runs; inconclusive = weak or mixed curves; inactive = no such curve, though single readings can be large; an effect the other way counts as inactive or inconclusive.

Here are results for 35 compounds from PubChem BioAssay (Tox21).

Androgen receptor (Homo sapiens), sequence (P10275 whole entry, looked up): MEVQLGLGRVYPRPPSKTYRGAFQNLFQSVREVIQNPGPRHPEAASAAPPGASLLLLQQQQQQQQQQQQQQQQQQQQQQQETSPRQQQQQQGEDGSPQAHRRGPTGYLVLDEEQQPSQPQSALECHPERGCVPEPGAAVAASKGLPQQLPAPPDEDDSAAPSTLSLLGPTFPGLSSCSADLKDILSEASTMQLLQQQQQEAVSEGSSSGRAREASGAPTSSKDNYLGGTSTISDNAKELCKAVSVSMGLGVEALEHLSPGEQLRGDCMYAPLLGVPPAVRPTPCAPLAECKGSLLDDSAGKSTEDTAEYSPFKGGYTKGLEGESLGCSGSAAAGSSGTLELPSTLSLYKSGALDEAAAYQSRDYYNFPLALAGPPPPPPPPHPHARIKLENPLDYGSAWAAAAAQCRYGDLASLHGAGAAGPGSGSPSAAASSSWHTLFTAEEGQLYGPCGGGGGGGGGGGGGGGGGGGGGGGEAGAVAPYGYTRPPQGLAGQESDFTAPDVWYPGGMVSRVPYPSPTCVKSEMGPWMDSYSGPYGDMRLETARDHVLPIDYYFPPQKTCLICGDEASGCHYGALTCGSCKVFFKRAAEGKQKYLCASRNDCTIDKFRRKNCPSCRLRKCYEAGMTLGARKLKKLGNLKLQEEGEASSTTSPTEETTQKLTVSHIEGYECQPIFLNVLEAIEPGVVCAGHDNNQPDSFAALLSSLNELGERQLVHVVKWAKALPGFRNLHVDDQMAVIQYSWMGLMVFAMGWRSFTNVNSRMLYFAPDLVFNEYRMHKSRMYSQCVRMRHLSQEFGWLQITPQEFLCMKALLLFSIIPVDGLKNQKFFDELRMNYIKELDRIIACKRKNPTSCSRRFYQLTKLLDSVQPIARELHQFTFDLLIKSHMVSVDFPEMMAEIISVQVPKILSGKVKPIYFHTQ

One test has as its target Androgen receptor (Homo sapiens) (UniProt P10275). Nature of the test: qHTS assay to identify small molecule agonists of the androgen receptor (AR) signaling pathway (AID 743036; active = well fitted activation curve with a large enough effect in the signal ratio in the repeat runs, with a control signal flat, not every such curve was filed as active; the % refers to the signal ratio). The following applies: HEK293 AR-UAS-bla GripTite, beta-lactamase FRET ratio, 16 h; series mostly up to 62.4 µM. In short, it runs like this:
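Screening used 2,000 AR-bla HEK293 cells per well, treated 16 h at 37C with test compounds in DMSO alongside positive and DMSO-only controls; beta-lactamase activity was then read by LiveBLAzer B/G FRET fluorescence after 2 h at room temperature.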
On the technique in general: Quantitative high-throughput screening tests each substance at several concentrations.
As for `CC(=O)NNc1ccccc1`, the Potency result is “inactive”.

As for `O=P(OCC(Br)CBr)(OCC(Br)CBr)OCC(Br)CBr` (stereo not given), the Potency entry is “inactive”.

Consider `CC(C)(C)NCC(O)c1cc(Cl)c(N)c(C(F)(F)F)c1` (stereo not given), for which the Potency entry is “inactive”.

The next test shares this target. Nature of the test: qHTS assay to identify small molecule agonists of the androgen receptor (AR) signaling pathway using the MDA cell line (AID 743040; note: nearly all actives have a fitted effect of over 20% in size). The following applies: MDA-kb2 AR-luc cells, MMTV luciferase, 16 h; activity change: at 70.3 µM (top of the series), hits give high values. In short, it runs like this: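 MDA-kb2 breast carcinoma cells carrying MMTV-luciferase (responsive to AR and GR), plated 5 h then treated 16 h with compounds at 37C, 0% CO2. Read-out was ONE-Glo luminescence after 30 min at room temperature.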
Take `CC(=O)NNc1ccccc1`: the Potency entry is “inactive”.

In the case of `O=P(OCC(Br)CBr)(OCC(Br)CBr)OCC(Br)CBr` (stereo not given), the Potency result is “inactive”.

As for `CC(C)(C)NCC(O)c1cc(Cl)c(N)c(C(F)(F)F)c1` (stereo not given), the Potency result is “inactive”.

For the compound `O=C(O)CCCOc1ccc(Cl)cc1Cl`, the Potency entry was “inactive”.

Tested on in the next test: not listed separately
Nature of the test: qHTS assay to identify small molecule antagonists of the androgen receptor (AR) signaling pathway using the MDA cell line - cell viability counter screen (AID 743041; note: nearly all actives have a fitted effect of over 45% in size; note: potency is the fitted concentration of half-maximal effect). The following applies: MDA-kb2 viability, CellTiter-Fluor, 16 h, cells co-treated with R1881 androgen agonist; series mostly up to 70.3 µM. In short, it runs like this:
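MDA-kb2 AR-luc cells (MMTV-luciferase, AR/GR responsive) treated with compounds plus R1881 agonist for 16 h at 37C. CellTiter-Fluor added at 15.5 h; fluorescence read after 30 min in the same wells.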
With `Cc1ncc(C[n+]2csc(CCO)c2C)c(N)n1`, the Potency result is “inactive”.

Turning to `C=CCSSCC=C`, the Potency entry was “inactive”.

In the case of `CCCCC(CC)COC(=O)c1c(Br)c(Br)c(Br)c(Br)c1C(=O)OCC(CC)CCCC` (stereo not given), the Potency result is “inactive”.

For `CCCC1CCCCN1` (stereo not given), the Potency result is “inactive”.

As to `CCOc1cccc(C2(N3CCN(c4ccccc4)CC3)CCC(C)CC2)c1` (stereo not given), the Potency result is “inactive”.

Regarding `CCCC(C)(COC(N)=O)COC(=O)NC(C)C` (stereo not given), the Potency entry was “inactive”.

Consider `C#C[C@]1(O)CC[C@H]2[C@@H]3CCC4=CC(=O)CCC4=C3C=C[C@@]21CC`, for which the Potency entry is “inactive”.

`O=C(Cc1ccccc1)OCCc1ccccc1`: the Potency result is “inactive”.

For `O=C(NC(=O)c1cc(F)c(F)cc1Cl)Nc1cc(F)ccc1N1CCC(C(=O)O)CC1`, the Potency entry was “inactive”.

As for `FC(Cl)(Cl)C(F)(Cl)Cl`, the Potency entry was “inactive”.

As for `CC(=O)NNc1ccccc1`, the Potency entry is “inactive”.

Consider `CCN(C(C)=O)c1cccc(-c2ccnc3c(C#N)cnn23)c1`, for which the Potency result was “inactive”.

Take `OCCCl`: the Potency result was “inactive”.

For the compound `CCc1cnc(C2=NC(C)(C(C)C)C(=O)N2)c(C(=O)O)c1` (stereo not given), the Potency result was “inactive”.

In the case of `O=C(CCl)CCl`, the Potency entry was “inactive”.

Consider `O=P(OCC(Br)CBr)(OCC(Br)CBr)OCC(Br)CBr` (stereo not given), for which the Potency result was “inactive”.

With `CCOP(=S)(OCC)Oc1ccc(S(C)=O)cc1` (stereo not given), the Potency result was “inactive”.

As for `SCc1ccccc1`, the Potency result is “inactive”.

Take `O=C(O)C(F)(F)C(F)(F)C(F)(F)C(F)(F)C(F)(F)C(F)(F)C(F)(F)C(F)(F)F`: the Potency entry is “inactive”.

On to `CC[N+]1(CCOC(=O)C(O)(c2ccccc2)c2ccccc2)CCCCC1`, for which the Potency result is “inactive”.

As to `Clc1ccccc1`, the Potency entry was “inactive”.

For `CC(C)(C)NCC(O)c1cc(Cl)c(N)c(C(F)(F)F)c1` (stereo not given), the Potency entry is “inactive”.

For the compound `CCC[N+](CCC)(CCC)CCC`, the Potency result was “inactive”.

`O=C(O)c1cc(I)cc(I)c1I`: the Potency result is “inactive”.

As for `O=C(O)CCCOc1ccc(Cl)cc1Cl`, the Potency result is “inactive”.

Consider `CCCCC#N`, for which the Potency result is “inactive”.

On to `CC1(C)CC(=O)CC(C)(C)N1[O]`, for which the Potency result is “inactive”.

With `O=[N+]([O-])/C=C/c1ccccc1`, the Potency result is “inactive”.

With `CCCCCCCCCCCCN(C)C`, the Potency entry is “inactive”.

As to `CC(=O)OC(c1ccccc1)C(Cl)(Cl)Cl` (stereo not given), the Potency entry was “inactive”.

On to `CCCCCCCCP(=O)(O)O`, for which the Potency result is “inactive”.

For `[Cl-].[Cl-].[Hg+2]`, the Potency is 24.8 µM (active) and 54.2 µM (active) and 61.1 µM (active).

With `C[Si](Cn1cncn1)(c1ccc(F)cc1)c1ccc(F)cc1`, the Potency entry was “inactive”.

On to `CCCCNC(=O)OCC#CI`, for which the Potency was 60.8 µM (active).

On to `C[C@]12CC[C@H]3[C@@H](CCC4=CC(=O)CC[C@@H]43)[C@@H]1CC[C@@H]2OC(=O)CCc1ccccc1`, for which the Potency entry was “inactive”.

The next test addresses Androgen receptor (Homo sapiens) (UniProt P10275). Nature of the test: qHTS assay to identify small molecule antagonists of the androgen receptor (AR) signaling pathway using the MDA cell line (AID 743042; note: nearly all actives have a fitted effect of over 55% in size). The following applies: MDA-kb2 AR-luc, MMTV luciferase, R1881 antagonist, 16 h; series mostly up to 70.3 µM. In short, it runs like this:
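MDA-kb2 breast carcinoma cells carrying MMTV-luciferase (AR/GR responsive) were co-treated with compounds and the agonist R1881 for 16 h at 37C. Inhibition read as ONE-Glo luminescence; CellTiter-Fluor fluorescence measured in parallel for cytotoxicity.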
Regarding `CC(=O)NNc1ccccc1`, the Potency result was “inactive”.

With `CC(C)(C)NCC(O)c1cc(Cl)c(N)c(C(F)(F)F)c1` (stereo not given), the Potency entry is “inactive”.

Take `O=C(O)CCCOc1ccc(Cl)cc1Cl`: the Potency result is “inactive”.
